Reference: PubChem BioAssay (EPA / NIEHS)
Where “and” joins values, the source holds several entries; their conditions need not be identical. Identical values can stand only once. Where a structure was tested more than once in an assay, its records may differ in their call. Calls of active or inactive are those of the source. How the source made its calls: active means hit-call score of the fitted dose curve at least 0.9, where 1 is the maximum; inactive means score below 0.9.

Assay: CCTE_Shafer_MEA_dev_interburst_interval_mean: CCTE's Neural Network Formation Assay for Mean Interburst Interval, Shafer Lab (AID 2284046)
Method: CCTE_Shafer_MEA_dev assay is conducted using Axion Biosystems 48 well microelectrode array (MEA) plates and Maestro recording system. Each well of the MEA plate contains a grid of 16 microelectrodes embedded in the culture surface. Electrically active cells, such as neurons, can be cultured over the electrodes, and electrical activity in these cells can be recorded extracellularly. The spontaneous firing of neurons is captured from each electrode on a microsecond timescale providing both temporally and spatially precise data. […] The CCTE_Shafer_MEA_dev assay uses primary cultures of rat cortical neurons. Recordings are made on days post-plating 5, 7, 9 and 12. As these cultures mature over time, neural networks develop functional activity and form cohesive networks in which electrical activity can be highly coordinated. CCTE_Shafer_MEA_dev_interburst_interval_mean is 1 of 19 assay components of the CCTE_Shafer_MEA_dev assay. It measures the average time interval between consecutive single-electrode bursts (temporally-clustered groups of action potential firing) during a recording in a microelectrode array (MEA) using Axion Biosystems Maestro 768 channel amplifier with the AxIS adaptive spike detector. The mean inter-burst interval is averaged across the actively bursting electrodes to report a well-mean value. To collapse across multiple recordings made on days post-plating 5, 7, 9 and 12, the trapezoidal area-under-the-curve of the component is calculated.Data from the assay component CCTE_Shafer_MEA_dev_interburst_interval_mean was analyzed into 1 assay endpoint. This assay endpoint, CCTE_Shafer_MEA_dev_interburst_interval_mean, was analyzed in the negative analysis fitting direction relative to DMSO as the negative control and baseline of activity. Using a type of functional reporter, gain or loss-of-signal activity can be used to understand electrical activity.
On the day prior to culture, each well was coated thoroughly with 150 uL of 0.05% polyethyleneimine (PEI, Sigma Cat P3143) in 50 mM HEPES (Sigma Cat H7523) at a pH of 8. The plate was incubated at 37C for one hour. PEI was rinsed out with 500 uL of sterile water three times. Plates were stored at 4C until the day of culture. This culture was plated at a seeding density of 1.5 x 10^5 cells/well on a 48-well MEA plate, prepared as described above. Cells were administered via a 25 uL media/laminin ([…]; Sigma Cat L2020-1MG) drop directly onto the microelectrode array, as adding the cells with the laminin results in better attachment than pre-coating with laminin. After 2 hours, an additional 475 uL of cortical media was added and the cells returned to the incubator. Exposure starts at day 0 of plating and is continued over twelve days of network development until the experiment is terminated. Cells are fed with fresh medium on DIV 5 and 9, following the recordings on those days. The entire volume of media in the well is exchanged and any vehicle or compound treatment is renewed. Complete details are found in OP-NHEERL/ISTD/SBB/TJS/2015-03-r0 (available on request, email shafer.tim@epa.gov). Measurement of the electrical activity is non-invasive, and recordings can be made from the same plate over multiple different days of the culture. In cortical neurons, this allows for the measurement of extracellular action potentials over the period during which networks form in the MEA plate.

Row | Compound | outcome | AC50
1 | CN(C)[C@@H]1C(=O)C(C(N)=O)=C(O)[C@@]2(O)C(=O)C3=C(O)c4c(O)cccc4[C@@](C)(O)[C@H]3[C@H](O)[C@@H]12 | inactive | –
2 | CCCSP(=O)(OCC)Oc1ccc(Br)cc1Cl (centres undefined) | inactive | –
3 | CCOP(=S)(OCC)SCCSCC | inactive | –
4 | CCCCSP(=O)(SCCCC)SCCCC | – | 63.3 µM (active) and 49.9 µM (active)
5 | CC(C)N(C(=O)SCC(Cl)=C(Cl)Cl)C(C)C | inactive | –
6 | C[N+]1(C)CCCCC1 | inactive | –
7 | CCOC(=O)CC(SP(=O)(OC)OC)C(=O)OCC (centres undefined) | inactive | –
8 | CSC1=N[C@@](C)(c2ccccc2)C(=O)N1Nc1ccccc1 | inactive | –
9 | CCOP(=S)(OCC)OC(Cl)C(Cl)(Cl)Cl (centres undefined) | – | 50 µM (active) and 13.7 µM (active)
10 | CCOP(=O)(NC(C)C)Oc1ccc(SC)c(C)c1 (centres undefined) | inactive | 31.5 µM (active)
11 | C#CCC1=C(C)C(OC(=O)C2C(C=C(C)C)C2(C)C)CC1=O (centres undefined) | inactive | –
12 | CN1COCN(Cc2cnc(Cl)s2)C1=N[N+](=O)[O-] | inactive | –
13 | CCOP(=S)(OCC)Oc1cc(C)nc(C(C)C)n1 | inactive | –
14 | CC[C@H](C)[C@H]1O[C@]2(C=C[C@@H]1C)C[C@@H]1C[C@@H](C/C=C(\C)[C@@H](O[C@H]3C[C@H](OC)[C@@H](O[C@H]4C[C@H](OC)[C@@H](NC)[C@H](C)O4)[C@H](C)O3)[C@@H](C)/C=C/C=C3\CO[C@@H]4[C@H](O)C(C)=C[C@@H](C(=O)O1)[C@]34O)O2 | – | 220 nM (active) and 2.96 nM (active)
15 | C[Si](Cn1cncn1)(c1ccc(F)cc1)c1ccc(F)cc1 | inactive | –
16 | CCCSP(=O)(OCC)SCCC | inactive | –
17 | COP(=O)(NC(C)=O)SC (centres undefined) | inactive | –

Row | Compound | outcome | AC50
18 | CCOP(=O)(SC(C)CC)N1CCSC1=O (centres undefined) | inactive | –
19 | CC1=NNC(=O)N(/N=C/c2cccnc2)C1 | inactive | –
20 | CC(Oc1cccc(Cl)c1)C(=O)O (centres undefined) | inactive | –
21 | CCOP(=S)(OCC)Oc1ccc([N+](=O)[O-])cc1 | inactive | –
22 | COP(=O)(OC)OC(Br)C(Cl)(Cl)Br (centres undefined) | – | 8.78 µM (active) and 10.1 µM (active)
23 | S=C1NCCN1 | inactive | –
24 | CCOP(=O)(OCC)Oc1cc(C)nc(C(C)C)n1 | inactive | –
25 | CC(=NC#N)N(C)Cc1ccc(Cl)nc1 | inactive | –
26 | CCOP(=S)(Oc1cnc(C(C)(C)C)nc1)OC(C)C (centres undefined) | – | 50 µM (active) and 16.6 µM (active)
27 | CC(C)=CC1C(C(=O)OCN2C(=O)C3=C(CCCC3)C2=O)C1(C)C (centres undefined) | inactive | –
28 | C=C(C)[C@H]1Cc2c(ccc3c2O[C@@H]2COc4cc(OC)c(OC)cc4[C@@H]2C3=O)O1 | – | 41.4 nM (active) and 31.6 nM (active)
29 | COP(=O)(OC)C(O)C(Cl)(Cl)Cl (centres undefined) | inactive | –
30 | O=[N+]([O-])c1cc(C(F)(F)F)c(Cl)c([N+](=O)[O-])c1Nc1ncc(C(F)(F)F)cc1Cl | – | 0.885 µM (active)
31 | CON=C(C(=O)OC)c1ccccc1CON=C(C)c1cccc(C(F)(F)F)c1 | – | 1.32 µM (active) and 798 nM (active)
32 | CCOP(=S)(OCC)Oc1ccc2c(C)c(Cl)c(=O)oc2c1 | inactive | –
33 | CC(C)[C@H](C(=O)O[C@H](C#N)c1cccc(Oc2ccccc2)c1)c1ccc(Cl)cc1 | – | 17.9 µM (active)
